# Assays:
# Conditions in all cases: concentration: 1 μM,replicates: in singlicate; n = 1
# EPHA7 = tested on: EPHA7
# EPHA8 = tested on: EPHA8
# EPHB1 = tested on: EPHB1
# EPHB2 = tested on: EPHB2
# EPHB3 = tested on: EPHB3
# EPHB4 = tested on: EPHB4
# EPHB6 = tested on: EPHB6
# ERBB2 = tested on: ERBB2
# ERBB3 = tested on: ERBB3
# ERBB4 = tested on: ERBB4
# ERK1 = tested on: T1, ERK1
# T1 construct: gene MAPK3
# ERK2 = tested on: T2, ERK2
# T2 construct: gene MAPK1
# ERK3 = tested on: T3, ERK3
# T3 construct: gene MAPK6
# ERK4 = tested on: T4, ERK4
# T4 construct: gene MAPK4
# ERK5 = tested on: T5, ERK5
# T5 construct: gene MAPK7
# ERK8 = tested on: T6, ERK8
# T6 construct: gene MAPK15
# ERN1 = tested on: ERN1
# FAK = tested on: T7, FAK
# T7 construct: gene PTK2
# FER = tested on: FER
# FES = tested on: FES
# 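Also: KINOMEscan kinase panel screen.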
SMILES,%Inh (EPHA7),%Inh (EPHA8),%Inh (EPHB1),%Inh (EPHB2),%Inh (EPHB3),%Inh (EPHB4),%Inh (EPHB6),%Inh (ERBB2),%Inh (ERBB3),%Inh (ERBB4),%Inh (ERK1),%Inh (ERK2),%Inh (ERK3),%Inh (ERK4),%Inh (ERK5),%Inh (ERK8),%Inh (ERN1),%Inh (FAK),%Inh (FER),%Inh (FES)
CC(=O)c1c(-c2ccncc2)[nH]c(-c2ccncc2)c1C [GW493036],1%,6%,12%,0%,3%,18%,0%,0%,17%,34%,3%,0%,0%,0%,0%,96.5%,0%,0%,2%,0%
Cc1ccc2c(-c3ccnc(Nc4ccc(C(F)(F)F)cc4)n3)cnn2n1 [GW819776],0%,6%,14%,0%,7%,0%,14%,0%,0%,5%,19%,3%,22%,0%,0%,99.4%,17%,13%,18%,10%
Cn1ccc2ncnc(Oc3ccc(NC(=O)Nc4cc(C(C)(C)C)on4)c(Cl)c3)c21,90%,98.9%,65%,78%,40%,35%,64%,81%,5%,0%,9%,5%,8%,9%,6%,65%,49%,0%,0%,25%
C[C@@H](Oc1cc(-n2cnc3cc(-c4cnn(C)c4)ccc32)sc1C(N)=O)c1ccccc1Cl [GSK580432],4%,34%,29%,0%,16%,19%,93.7%,0%,0%,0%,0%,0%,10%,10%,0%,64%,3%,0%,38%,18%
Cl.c1ccc(Oc2ccc(Nc3ccnc4cc(-c5ccc(CN6CCNCC6)o5)ccc34)cc2)nc1 [GW567142],0%,10%,0%,0%,0%,4%,96.2%,92%,97%,42%,0%,0%,0%,30%,0%,0%,0%,9%,4%,0%
Cn1ccc2ncnc(Oc3ccc(NC(=O)Nc4cccc(C(F)(F)F)c4)c(F)c3)c21,93.8%,98.8%,80%,90.6%,74%,81%,97.6%,10%,24%,2%,0%,19%,0%,14%,11%,74%,0%,34%,28%,0%
CC(C(=O)NC1CCN(c2ccnc(Nc3ccc(F)cc3)n2)C1)c1ccc(Cl)cc1 (stereo not shown) [GSK1379713],5%,14%,10%,0%,0%,0%,0%,25%,0%,0%,0%,0%,0%,0%,0%,0%,0%,0%,46%,1%
OCCn1cc(-c2cnc3nnn(Cc4ccc5ncccc5c4)c3n2)cn1,0%,0%,0%,0%,0%,0%,17%,5%,0%,0%,0%,0%,0%,18%,3%,9%,0%,0%,0%,0%
C[C@@H](Oc1cc(-n2cnc3ccc(-c4ccncc4)cc32)sc1C(N)=O)c1ccccc1Cl [GSK483724],14%,23%,26%,0%,9%,10%,0%,14%,0%,41%,5%,0%,0%,0%,0%,55%,3%,0%,39%,4%
C[C@@H]1CNc2c(sc3ccc4nc(-c5ccncc5)ccc4c23)C(=O)N1,0%,0%,0%,0%,20%,17%,18%,14%,10%,0%,0%,6%,0%,16%,15%,24%,0%,0%,20%,9%
O=C(Nc1n[nH]c2cc(-c3ccco3)ccc12)C1CC1 [SB-737447],0%,0%,0%,0%,6%,0%,34%,0%,0%,0%,0%,0%,0%,3%,0%,72%,9%,3%,0%,1%
COc1ccc(Nc2nccc(N3CCC(NC(=O)c4cccc(C#N)c4)C3)n2)cc1 (stereo not shown) [GSK1379730],3%,18%,0%,0%,3%,0%,0%,0%,0%,0%,1%,26%,0%,0%,0%,30%,0%,0%,27%,0%
c1ccc(Oc2ccc(Nc3ccnc4ccc(-c5ccccn5)cc34)cc2)cc1 [GW407034],0%,14%,0%,5%,1%,13%,49%,90.3%,89%,88%,0%,83%,4%,0%,0%,31%,0%,0%,18%,0%
CC(=O)Nc1nc2cnc(Nc3cc(NC(=O)c4cccc(CC(C)(C)C#N)c4)ccc3C)nc2s1,4%,72%,11%,55%,13%,37%,61%,42%,9%,0%,1%,15%,0%,4%,9%,53%,0%,8%,0%,0%
COC(=O)Nc1nc2cc(Oc3ccc(NC(=O)Nc4cc(C(F)(F)F)ccc4Cl)cc3)ccc2[nH]1.Cl [GW697465],84%,99.7%,62%,60%,10%,51%,83%,45%,25%,37%,0%,0%,6%,0%,0%,90.9%,0%,0%,24%,0%
CSc1nccc(-c2c(-c3ccc(F)cc3)ncn2CCCN2CCOCC2)n1.Cl [SB-217146],0%,0%,11%,0%,0%,0%,0%,7%,0%,0%,0%,0%,0%,0%,0%,0%,33%,0%,0%,3%
Cn1cc(-c2cccc3c(N)c(C(N)=O)nnc23)cn1,6%,13%,4%,12%,11%,5%,16%,14%,27%,0%,5%,27%,0%,0%,0%,0%,33%,21%,8%,8%
Cc1cccc(-c2nc(Nc3ccncc3)c3sccc3n2)n1 [GW869641],6%,2%,15%,6%,16%,0%,30%,29%,29%,13%,5%,18%,3%,26%,0%,2%,32%,2%,9%,7%
CC(C)c1nc(-c2cccc(NS(=O)(=O)c3ccccc3)c2)c(-c2ccnc(Nc3ccc4c(c3)CN(C)CC4)n2)s1 [GSK1649598],13%,80%,34%,0%,0%,11%,98.5%,86%,97.7%,98.8%,0%,0%,0%,43%,11%,0%,63%,0%,23%,0%
NC(=O)c1ccc(-c2cc3ncnc(SCC(=O)O)c3s2)cc1,0%,0%,0%,0%,26%,1%,62%,33%,0%,10%,0%,4%,0%,0%,0%,63%,0%,0%,0%,16%

# — publication PMC5540273 (PLoS ONE, 2017)
